Bioassay records as filed in PubChem.
A3G deaminase: inhibitors of human APOBEC3G DNA deaminase | Q9HC16 | recombinant A3G, ssDNA deamination FAM/TAMRA fluorescence | inhibition, % at 20 µM | 0.28% of 330,000 active;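 active means inhibition of at least 40% at 20 µM, with no more than 30% in the related APOBEC3A deaminase screen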;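 further: plate controls were DMSO wells with A3G for no effect and wells lacking A3G enzyme for full effect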
APOBEC3A inh: human APOBEC3A DNA deaminase inhibition; 0.41% of 330,000 active; inhibition, % at 20 µM; recombinant A3A, FAM/TAMRA ssDNA deamination fluorescence;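 active means at least 40% inhibition at 20 µM here, with at most 30% in a related deaminase screen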;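 further: plate controls were A3A with DMSO for no effect and wells lacking A3A enzyme for full effect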
AHR activator: activators of human aryl hydrocarbon receptor. AID 2796. 2.5% of 320,000 active. AHR-responsive luciferase reporter cells, luminescence. activation, % at 5 µM. P35869; in the data active means activation above about 47%;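 further: 0% = vehicle wells and 100% = reference agonist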
NTR1 ag: agonists of human neurotensin receptor NTR1; P30989; NTR1-U2OS beta-arrestin-GFP spot imaging, agonist mode; activation, % at 20 µM; 0.17% of 330,000 active; AID 493036;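 active means activation at or above 40% of the spot to cytoplasm intensity ratio, with at least 20 cells analyzed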;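 further: 0% = DMSO without peptide and 100% = 100 nM NTR1 peptide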
Active calls of the source: *; nt = no result shown. Hits are enriched below; roughly 3.2% of the tested compounds scored in any of these assays.

SMILES	A3G deaminase	APOBEC3A inh	AHR activator	NTR1 ag
CCN(CC)c1ccc(/C=N/NC(=O)CNC(=O)c2ccccn2)cc1	-9.6	0.1	60.3*	0.0
CCOc1ncccc1C(=O)Nc1ccc(F)c(Cl)c1	-6.4	1.4	61.2*	0.4
O=C(c1cccc(Cl)c1)N1CCN(c2ncnc3c2cnn3-c2ccccc2)CC1	0.4	1.9	1.6	0.0
CCOc1ccc(C(=O)Nc2ccc(N3CCN(C)CC3)cc2)cc1Br	-9.7	-7.4	57.3*	-0.5
Cc1ccc(N=Nc2ccc(O)c3ncccc23)cc1	nt	nt	47.3*	nt
COc1ccc(-c2nnc(NC(=O)c3ccccc3C)o2)cc1	-7.3	-3.1	6.5	-1.7
Oc1ccccc1CNc1cnc2ccccc2c1	-7.8	-1.6	48.9*	2.2
O=C(N/N=C/c1cc([N+](=O)[O-])ccc1O)c1c[nH]c2ccccc12	-5.9	0.0	21.0	5.1
COc1ccccc1/C=N/Nc1cc(N(C)C)nc(N(C)C)n1	-1.5	-0.2	43.3	4.2
COc1ccc(NC(=O)CN2C(=O)COc3ccccc32)cc1OC	-8.1	-5.8	3.9	-0.1
OCCCNc1ncnc2c1[nH]c1ccccc12	-6.6	-3.0	22.6	-0.7
CCOc1ccc(C(=O)C(C)OC(=O)c2nc(Cl)ccc2Cl)cc1 (stereo not drawn)	3.4	-0.3	1.3	0.2
COc1ccc(C(=O)Nc2nc3ccccc3c(=O)[nH]2)cc1	-5.6	-1.7	73.6*	-0.4
CC(=O)N(/N=C1\Sc2ccccc2C1=O)c1cccc(C)c1	3.9	5.2	76.5*	-0.9
CN(C)c1ccc(C2C3CCCc4ccccc4C3=NN2C)cc1 (stereo not drawn)	-1.4	0.9	60.6*	2.5
COc1cc([N+](=O)[O-])ccc1NC(=O)CSc1nc2ccccc2n1-c1ccccc1	-7.8	-2.8	61.3*	2.5
COc1ccc(CCNC(=O)C(=O)c2c[nH]c3ccccc23)cc1OC	15.7	-5.3	nt	3.1
Cc1ccccc1CNc1nnnn1C	-5.4	1.9	-1.6	-0.4
COc1cccc(/C=C/C(=O)OCC(=O)NCCc2ccccc2)c1	0.9	6.9	-1.5	-0.5
CC(C)n1c2ccccc2c2nc3ccccc3nc21	-1.5	-0.3	56.9*	6.7
CC(=O)Nc1ccc(NC(=O)c2c(C)nc3ccccn23)cc1	-4.6	-2.6	2.5	-0.1
CCOc1ncccc1C(=O)Nc1cccc(-c2nnc3n2CCCCC3)c1	0.2	-2.3	47.1*	0.7
O=S(=O)(NC1CCCCC1)c1ccc(Cl)nc1	-3.2	6.7	-1.6	-1.2
COc1cccc(OC)c1C1=CC(=O)C[C@H](c2ccc3c(c2)OCO3)C1	-7.8	-2.0	41.2	0.2
Cc1cccc(C)c1NC(=O)CSc1cc(C(=O)c2nccn2C)c2ccccc2n1	-7.9	-0.9	13.1	2.7
SMILES	A3G deaminase	APOBEC3A inh	AHR activator	NTR1 ag
O=C1C(=O)N(CCN2CCOCC2)C(c2ccccc2F)/C1=C(\O)c1ccc(S(=O)(=O)N2CCOCC2)cc1 (stereo not drawn)	-5.4	-4.3	0.6	-0.4
CCOc1ccc(Nc2nc3cc(S(=O)(=O)CC)ccc3o2)cc1	-6.7	2.6	63.9*	3.9
CCCc1cc(=O)[nH]c(SCC(=O)N2CCCCCC2)n1	-0.6	0.1	0.8	-0.3
COCCNC(=O)C(=O)NCC1OCCN1S(=O)(=O)c1cc(F)ccc1F (stereo not drawn)	-12.0	-2.9	-4.2	0.4
CCC1(C)N=C(c2ccc3c(c2)OCO3)CC(c2ccccc2O)N1 (stereo not drawn)	-4.0	-1.8	73.3*	9.2
CC(/C=C/c1ccc2c(c1)OCO2)=N/NC(=O)CNc1ccc(C)cc1	-1.2	-3.8	97.3*	-0.2
Cc1cccc(C(=O)Nc2cccc(C(=O)N3CCOCC3)c2)c1	-0.2	3.8	8.6	-0.1
O=C(O)/C=C\C(=O)Nc1ccccc1C#Cc1ccc(Br)cc1	-3.5	2.0	68.6*	3.8
Brc1ccc(-c2cn3c(n2)CCc2ccc4cccnc4c2-3)cc1	-3.7	-0.1	47.1*	3.3
O=C(NNC(=O)c1ccc([N+](=O)[O-])cc1Cl)c1ccncc1	2.5	1.7	7.0	-1.4
ClC(CCN1CCN(Cc2ccccc2)CC1)c1ccccc1 (stereo not drawn)	-6.8	-1.8	-1.1	0.5
O=C(N/N=C/C1C(c2ccccc2)C1(Cl)Cl)c1cccc(Cl)c1 (stereo not drawn)	-5.1	-1.0	7.7	0.8
O=[N+]([O-])c1cccc(-c2csc(N/N=C/c3cccc(O)c3)n2)c1	-5.9	-2.4	73.5*	24.9
Nc1ccc(-c2nc3ccc(N)cc3[nH]2)cc1	-4.9	3.4	7.7	0.9
COc1ccc(C)cc1NC(=O)C(OC(=O)c1cnc(C)cn1)c1ccccc1 (stereo not drawn)	-7.0	-1.9	60.3*	0.5
COc1ccccc1NC(=O)NC(=O)c1ccccc1	-10.4	-5.9	48.8*	0.7
O=C(NN=C1c2ccccc2-c2ccccc21)c1ccccc1	-1.4	5.2	59.3*	3.4
COc1ccc(NC(=O)CNC(=O)C2CCCCC2)cc1OC	-0.4	2.2	1.1	-1.5
CCOC(=O)c1c(C)[nH]c(C(=O)OCc2ccc(C)cc2)c1C	-5.2	2.0	48.6*	1.7
CN1C2=NCCN2C(=O)c2cc(Cl)ccc21	0.0	-1.4	59.1*	2.5
N#Cc1ccccc1NC(=O)CNc1ccc(Cl)c(C(F)(F)F)c1	-8.1	-2.6	65.0*	1.4
C/C(=N\O)C(C)(C)Nc1ccccc1F	-4.6	-3.2	0.4	1.0
Cc1ccc(/C=N\NC(=O)c2cncc(Br)c2)o1	-4.9	-5.4	63.6*	0.3
CCCN1CCN(S(=O)(=O)c2ccc(-c3cc(C)no3)s2)CC1	-0.5	-2.0	0.0	1.0
COc1ccc(CN2CCNC(=O)C2CC(=O)NCc2csc(C(C)C)n2)c(OC)c1 (stereo not drawn)	-10.8	-4.2	47.3*	-0.9
SMILES	A3G deaminase	APOBEC3A inh	AHR activator	NTR1 ag
CC(=O)Oc1c(Br)cc(N(C(C)=O)S(=O)(=O)c2ccccc2)c2ccccc12	-4.5	2.9	47.6*	1.4
CCCc1cc(-c2nc(-c3ccc(Cl)cc3)cs2)ccn1	-5.2	-0.7	13.7	3.3
COc1ccc(NC(=O)C(C)Sc2nnc(C3CC3)n2C2CC2)cc1 (stereo not drawn)	2.0	9.3	-1.4	-1.2
Cc1ccc(/C=C/C(=O)c2cc(Br)ccc2OC(=O)c2ccco2)cc1	-1.0	-1.0	9.4	3.2
CCc1nc(Nc2ccc(F)cc2)c2oc3ccccc3c2n1	-4.6	-2.0	23.8	5.6
COc1cc(CCC(=O)Nc2nccs2)cc(OC)c1OC	-5.1	-3.6	6.0	0.7
COc1ccc2nc(SC(C)C(=O)NC3CCCCC3)[nH]c2c1 (stereo not drawn)	-5.8	-0.9	nt	0.7
CC(=O)c1cc2c(cc1NS(=O)(=O)c1ccccc1)OCO2	-9.8	-2.5	0.8	-1.9
CN(CC(=O)Nc1ccccc1C(F)(F)F)C(=O)c1cc([N+](=O)[O-])ccc1N1CCOCC1	3.5	18.7	2.1	-0.8
COC(=O)C1CN(C(=O)c2cccc(OC(F)F)c2)c2ccccc2O1 (stereo not drawn)	2.0	3.6	49.2*	0.4
CC(=O)Nc1cc(NC(C)=O)cc(C(=O)N2CCCC3CCCCC32)c1 (stereo not drawn)	31.1	37.2	0.1	0.6
